# According to PubChem BioAssay (NCATS):
# Where “and” joins values, the source holds several entries; their conditions need not be identical. Equal entries are not always repeated. Records with an inconclusive call do not appear. Entries that show only a call come without a potency. Calls of active or inactive are those of the source. The call rests on the fitted dose curve; in most records, active means well fitted curve in the direction sought with a large enough effect; inconclusive means small, poorly fitted or top-dose-only effect, or another doubt; inactive means no such curve, though single readings can be large; an effect the other way counts as inactive or inconclusive.
# Assays:
# [1] = target: Metallo-beta-lactamase type 2 (Klebsiella pneumoniae) (UniProt C7C422); test: qHTS to identify inhibitors of the New Delhi Metallo-beta-lactamase (NDM): assay validation screen against the NCATS LOPAC Collection (AID 1794843);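 further: nitrocefin turnover by NDM-1 measured as 485 nm absorbance at plateau; series mostly up to about 38 µM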
# Procedure, shortened: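 Enzyme 2 nM final, 50 mM HEPES pH 7.0, 1 uM ZnSO4, 0.01% Tween20; cpds in DMSO, preincub w/ enzyme; + nitrocefin (50 uM stock); A485 at plateau; no-enzyme column as blank.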
# [2] = target: Glutathione peroxidase 1 (Homo sapiens) (UniProt P07203); test: Primary qHTS Assay for Inhibitors of Recombinant Selenoprotein Glutathione Peroxidase 1 (GPX1) (AID 1845191); further: nearly all actives have a fitted effect of over 65% in size; further: potency means the concentration at half of the fitted maximal effect
# Procedure, shortened: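 NADPH consumption tracked by fluorescence at 340/450 nm between t=0 and t=15 min, room temperature. Final mix: 10 nM GPX1, 100 nM glutathione reductase, 1 mM GSH, 0.5 mM NADPH, 0.5 mM cumene hydroperoxide, 0.01% BSA; 30 min compound–enzyme preincubation.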
# [3] = target: Phospholipid hydroperoxide glutathione peroxidase GPX4 (Homo sapiens) (UniProt P36969); test: Primary qHTS Assay for Inhibitors of Recombinant Selenoprotein Glutathione Peroxidase 4 (GPX4) (AID 1845192); further: nearly all actives have a fitted effect of over 65% in size
# Procedure, shortened: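 NADPH consumption followed by fluorescence at 340/450 nm, t=0 and after 15 min at room temperature. Reaction started with cumene hydroperoxide (0.5 mM final) after 30 min compound–GPX4 preincubation; final 200 nM GPX4, 100 nM GR, 1 mM GSH, 0.5 mM NADPH.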
# Chain of Phospholipid hydroperoxide glutathione peroxidase GPX4 (Homo sapiens) (P36969 whole entry, looked up): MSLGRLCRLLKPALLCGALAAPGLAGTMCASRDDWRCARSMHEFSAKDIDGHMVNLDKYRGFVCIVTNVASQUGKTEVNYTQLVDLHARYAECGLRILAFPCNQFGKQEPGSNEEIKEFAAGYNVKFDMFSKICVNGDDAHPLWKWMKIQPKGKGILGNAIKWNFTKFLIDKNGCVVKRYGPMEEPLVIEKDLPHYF
# Chain of Metallo-beta-lactamase type 2 (Klebsiella pneumoniae) (C7C422 whole entry, looked up): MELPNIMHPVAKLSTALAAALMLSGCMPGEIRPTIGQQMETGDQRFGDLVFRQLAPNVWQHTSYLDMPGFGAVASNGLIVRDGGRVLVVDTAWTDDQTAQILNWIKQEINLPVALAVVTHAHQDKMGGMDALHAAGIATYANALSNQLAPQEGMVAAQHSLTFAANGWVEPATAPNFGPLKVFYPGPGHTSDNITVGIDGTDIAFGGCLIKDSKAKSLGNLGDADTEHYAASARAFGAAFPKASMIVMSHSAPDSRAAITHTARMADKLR
# Chain of Glutathione peroxidase 1 (Homo sapiens) (P07203 whole entry, looked up): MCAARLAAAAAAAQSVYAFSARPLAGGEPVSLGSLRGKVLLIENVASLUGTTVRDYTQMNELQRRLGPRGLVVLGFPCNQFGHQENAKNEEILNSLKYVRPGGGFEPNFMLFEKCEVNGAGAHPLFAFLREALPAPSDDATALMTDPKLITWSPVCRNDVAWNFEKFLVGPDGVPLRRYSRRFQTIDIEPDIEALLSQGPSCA
SMILES,Potency [1],Potency [2],Potency [3]
CCCCC[C@H](CC(=O)NO)C(=O)N[C@H](C(=O)N1CCC[C@H]1CO)C(C)C,inactive,inactive,inactive
CC#CCOC(=O)c1c(C)nc2sc3c(c2c1N)CCC(O)C3 (configuration not stated),inactive,inactive,inactive
CCCc1c(-c2ccc(O)cc2)nn(-c2ccc(O)cc2)c1-c1ccc(O)cc1,inactive,inactive,inactive
CCN(CC)CCCCCCCCOC(=O)c1cc(OC)c(OC)c(OC)c1,inactive,inactive,inactive
NC(=O)c1cc[n+](CC2=C(C(=O)O)N3C(=O)[C@@H](NC(=O)[C@@H](c4ccccc4)S(=O)(=O)[O-])[C@H]3SC2)cc1,inactive,4.53 µM (active) and 28.2 µM (active),inactive
c1ccc2c(c1)CCC[C@H]2Nc1nc2ccccc2[nH]1,inactive,inactive,inactive
O=C(O)C1CCCNC1 (configuration not stated),inactive,inactive,inactive
CC1CNCCN1S(=O)(=O)c1cccc2cnccc12 (configuration not stated),inactive,inactive,inactive
N#Cc1cc2nc(O)c(O)nc2cc1[N+](=O)[O-],inactive,inactive,inactive
O=C(O)Cc1c[nH]c2ccc(O)cc12,inactive,inactive,inactive
N[C@@H](Cc1c[nH]c2ccccc12)C(=O)O,inactive,inactive,inactive
CC(C)(CO)Cc1cc(C(C)(C)C)c(O)c(C(C)(C)C)c1,inactive,inactive,inactive
NCC(O)(CS(=O)(=O)O)c1ccc(Cl)cc1 (configuration not stated),inactive,inactive,inactive
NC(N)=NC(N)=Nc1cccc(Cl)c1,inactive,inactive,inactive
